Screening results deposited in PubChem by The Scripps Research Institute Molecular Screening Center.
Most compounds without a hit are left out; they make up all but 3.4% or so of the library.
MITF inh: blocks human microphthalmia-associated transcription factor; O75030; AlphaScreen MITF homodimerization, bead proximity signal; inhibition, % at 2.6 µM; 650,000 tested, 0.91% active; in the data active means inhibition above about 50%
FBW7 act: activators of human E3 ligase FBW7; Q969H0; AlphaScreen FBW7–phospho-cyclin E peptide binding, activator screen; normalized activity (activation), % at 26.1 µM; 650,000 tested, 0.13% active; in the data active means normalized activity above about 1.9%;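 further: purified mutant Fbw7 with reduced substrate affinity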
GPR151 ag: activates the human receptor GPR151; Q8TDV0; activation, % at 11.2 µM; 650,000 tested, 1% active; PathHunter beta-arrestin GPR151 cells, luminescence; in the data active means activation above about 4.9%
Target sequence (Q8TDV0 whole entry, looked up): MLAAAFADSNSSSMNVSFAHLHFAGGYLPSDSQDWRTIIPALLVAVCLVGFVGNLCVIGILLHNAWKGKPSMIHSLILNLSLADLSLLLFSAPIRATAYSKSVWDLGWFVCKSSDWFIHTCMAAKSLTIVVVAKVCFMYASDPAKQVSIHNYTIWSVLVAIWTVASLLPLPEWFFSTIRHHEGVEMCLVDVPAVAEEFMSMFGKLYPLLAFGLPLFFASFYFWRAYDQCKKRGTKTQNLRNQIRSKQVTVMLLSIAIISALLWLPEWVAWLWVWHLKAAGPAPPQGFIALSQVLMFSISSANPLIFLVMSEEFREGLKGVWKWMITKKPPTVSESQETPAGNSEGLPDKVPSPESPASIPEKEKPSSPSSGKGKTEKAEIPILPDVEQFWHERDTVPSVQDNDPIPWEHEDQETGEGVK
TEAD-YAP inh: TEAD-YAP interaction inhibition; inhibition, % at 9.12 µM; HEK-TIYL cells, TEAD-Gal4/YAP UAS-luciferase luminescence; 640,000 tested, 1.4% active; in the data active means inhibition above about 32%
Large screens that a line does not name were inactive; ! = repeats disagree.

O=C(CCN1CCc2ccccc21)c1ccc2c(c1)OCCO2	TEAD-YAP inh 45.1
CCOc1cc(C#N)c(NC(=O)c2ccncc2)cc1OCC	none
Cn1cnnc1SCC(=O)Nc1ccc(C(N)=O)cc1	TEAD-YAP inh 32.7
Cc1cc(C(=O)N/N=C/c2cc([N+](=O)[O-])ccc2O)c2ccccc2n1	MITF inh 102
COc1ccc(CCNc2cc(C)nc(N3CCOCC3)n2)cc1	none
COC(CNc1cc(-c2ccccn2)nc(-c2ccccc2)n1)OC	none
CC(=O)Nc1nc(-c2ccc3c(c2)CCN3S(C)(=O)=O)c(C)s1	TEAD-YAP inh 51.9
COc1ccc(CNC(=O)CCCn2c(SCC(=O)Nc3ccc(OC)cc3OC)nc3cc4c(cc3c2=O)OCO4)cc1	none
COc1cccc(C2=CC(c3cc(OC)ccc3OC)n3ncnc3N2)c1 (stereo not given)	TEAD-YAP inh 49.6
Oc1cccnc1NC(c1ccccc1F)c1ccc2cccnc2c1O (stereo not given)	TEAD-YAP inh 36
COc1cc(CN2CCN(c3ccccc3)CC2)cc(OC)c1OC	none
COC(=O)c1c(NC(C)=O)c2c(C)c(C)sc2n1Cc1cccc(OC)c1	none
O=c1c(CN2CCN(Cc3ccccc3)CC2)coc2ccccc12	TEAD-YAP inh 67.0
NC(=O)c1ccc(-c2nc(N)c3ncn(-c4ccsc4)c3n2)cc1	TEAD-YAP inh 58.4
COc1ccccc1C(NC(=O)c1cccnc1)c1cc(Cl)c2cccnc2c1O (stereo not given)	none
NC(=O)c1ccc(-c2nc(N)c3ncn(-c4ccccc4)c3n2)cc1	TEAD-YAP inh 55.5
CCOc1cccc(/C=N/NC(=O)c2ccccc2O)c1O	TEAD-YAP inh 88
CC(C)(C)c1ccc(C2NC(=O)c3ccccc3N2)cc1 (stereo not given)	TEAD-YAP inh 48
CCOC(=O)CSc1nn2c(=O)c(C)nnc2s1	none
COc1ccc(S(=O)(=O)Nc2cccc(N(C)S(C)(=O)=O)c2)cc1C	none
FC(F)(F)c1cccc(CNc2ccnc(Nc3ccc(-n4ccnc4)cc3)n2)c1	TEAD-YAP inh 36
COc1ccc(Cl)cc1NC(=O)c1ccc(F)cc1	FBW7 act 2.3
Cc1ccc(Nc2c(-c3ccccc3)c(=O)c2=O)cc1F	TEAD-YAP inh 35
COC(=O)c1nc2n(n1)C(c1cc(OC)c(OC)c(OC)c1)C=C(c1cccs1)N2 (stereo not given)	TEAD-YAP inh 52
COc1ccc(S(=O)(=O)N(Cc2ccccc2)c2ccccc2C(=O)NCc2ccncc2)cc1	TEAD-YAP inh 56.1
O=C(CSc1nc2ccc(NC(=O)c3ccccc3Br)cc2s1)NC1CC1	none
OCCC1CCCCN1c1ccnc2c(-c3cccc(Cl)c3)cnn12 (stereo not given)	TEAD-YAP inh 90.2
CSc1nsc(N/N=C/c2ccccc2)c1C#N	none
Cc1ccc2c(=O)cc(-c3cc(C(=O)O)cc4c3OCOC4)oc2c1	none
CC1CCN(Cc2ccc([N+](=O)[O-])cc2)CC1	none
C=CCn1c(COc2ccc(Br)cc2)nnc1SCC(=O)C(C)(C)C	none
CCc1c(-c2ccccc2)n(CCc2ccccc2)c2nc3c(c(=O)n(C)c(=O)n3C)n12	none
CCN(CC)S(=O)(=O)c1ccc(C(=O)OCC(=O)c2ccc(F)cc2)cc1	none
CCOC(=O)c1cc(Br)ccc1O	none
COc1cc(CNC2CCN(Cc3ccccc3)CC2)cc(OC)c1	none
CCOC(=O)c1c(NC(=O)CSc2nnc(-c3ccco3)o2)sc(C(C)=O)c1C	none
Cc1ccc(C(=O)/C=C/C=C/C=C/N(C)C)o1	none
Nc1cc(=O)[nH]c(SCC(=O)NCC2CCCCC2)n1	none
CCN1CCN(C(=O)CN(C)S(=O)(=O)c2ccc(Br)cc2)CC1	none
CC(=O)c1cccc(-c2nc(NCc3nc4ccccc4[nH]3)c3ncn(C(C)C)c3n2)c1	TEAD-YAP inh 67
CC(C)Sc1nc(-c2ccco2)nc2c1c(=O)n(C)c(=O)n2C	none
Cc1c(C(=O)Nc2ccc3c(c2)OCO3)oc2ccc3c(c12)C(=O)CC(C)(C)O3	TEAD-YAP inh 42
CC(C)C(NC(=O)c1ccccc1NC(=O)c1ccccc1)C(=O)N1CCCCC1 (stereo not given)	none
CC(C)c1ccc2oc(-c3cccc(N)c3)nc2c1	TEAD-YAP inh 65
COc1ccc(CCNC(=O)c2ccnc(Nc3ccncn3)c2)cc1	none
CCOc1ccc(Nc2nc(-c3cc(OC)c(OC)c(OC)c3)nc3ccccc23)cc1	TEAD-YAP inh 39.6
O=C(Nc1ccccc1Cl)c1ccc([N+](=O)[O-])cc1Cl	none
Cc1ccn2c(/C(=C3/N=C(c4ccccc4)OC3=O)N(C)C)cnc2c1	TEAD-YAP inh 34
O=C1CSC(=S)N1NC(=S)Nc1ccc(OC(F)F)cc1	none
CCc1nnc2sc(-c3ccc(NC(=O)COc4ccc(OC)cc4)cc3)nn12	none
COc1ccc2[nH]c(CN3CCC4(CC3)NC(=O)c3ccccc3O4)c(C)c2c1	TEAD-YAP inh 68
COc1cccc(/C=N/Nc2nc3ccccc3nc2C)c1O	TEAD-YAP inh 63
COc1cccc(C2Sc3ccccc3NC3=C2C(=O)c2ccccc23)c1OC (stereo not given)	none
c1ccc(N2CCN(c3nc(NCCN4CCOCC4)c4ncn(-c5ccsc5)c4n3)CC2)nc1	TEAD-YAP inh 57
O=C(Nc1ccc2oc(-c3cccc4ccccc34)nc2c1)c1ccc(Cl)c([N+](=O)[O-])c1	none
O=CC12c3ccccc3C(c3ccccc31)C1C(=O)N(c3ccccc3)C(=O)C12 (stereo not given)	none
COc1ccc(CN2CCOc3ccc(CN4C[C@@H](C)O[C@@H](C)C4)cc3C2)cc1OC	none
Cc1cc(C)n(CC(O)COc2ccc(C(=O)c3ccccc3)cc2)n1 (stereo not given)	none
O=C(CNCc1ccccc1)Nc1ccc(C(=O)N2CCCC2)cc1	TEAD-YAP inh 43.7
O=C(N/N=C/c1ccc(O)c(O)c1)c1cccc(N/N=C/c2ccc(O)c(O)c2)c1	MITF inh 105
CN(C)c1ccnc2sc(C(N)=O)c(N)c12	TEAD-YAP inh 52.8
O=C(CN1CCN(CC(=O)Nc2ccc(OCc3ccccc3)cc2)CC1)Nc1ccc(F)cc1	none
Cc1csc(NC(=O)CCc2c(C)nc3cc(-c4ccccc4)nn3c2C)n1	TEAD-YAP inh 38
COC(=O)C(C)N1C(=O)S/C(=C/c2cc(C)n(-c3ccccn3)c2C)C1=O (stereo not given)	TEAD-YAP inh 43
c1csc(CNc2ncnc3sccc23)c1	TEAD-YAP inh 32
N#CC1=C(N)Oc2cc3c(cc2C1c1cccc(Br)c1)OCO3 (stereo not given)	TEAD-YAP inh 60.5
Cc1ccc2nc(NC(=O)COc3ccc(Cl)cc3Cl)sc2c1	none
COc1cc(Nc2ccnc(Nc3ccc(C(F)(F)F)cc3)n2)cc(OC)c1OC	none
OCCn1c(Cc2ccccc2)nc2ccccc21	TEAD-YAP inh 97.8
CCOc1ccc(N(CCC#N)C(=O)CCl)cc1	TEAD-YAP inh 46
COc1cc(-c2cc(C(F)(F)F)n3ncc(C(=O)Nc4cccc(Cl)c4)c3n2)cc(OC)c1OC	none
CCOC(=O)CCN1C(=O)[C@H]2[C@H]3[C@H](O)[C@H](O)C/C(=N\NC(=O)OCc4ccccc4)[C@@H]3CC[C@H]2C1=O	none (no result: TEAD-YAP inh)
